# In the library only some 0.97% were active in any assay of this set; here they are far more common.
# MBNL1-CUG inh: inhibitors of human MBNL1 binding to CUG repeat RNA; Q9NR56; TR-FRET MBNL1-His/biotin-(CUG)12 binding, 665/545 ratio; Potency, µM (doses to about 57.5 µM), without a hit: at the top dose activity change, negative = inhibition, hits mostly inhibitors; 280,000 compounds, 0.036% hits; AID 2675; active means well fitted inhibition curve with a large enough effect in the signal ratio, with a control signal flat, not every such curve was filed as active; inconclusive means small, poorly fitted or top-dose-only effect, or effect the other way, or a change in a side signal; inactive means no such curve, though single readings can be large or run the other way; the % refers to the signal ratio; further: potency means the concentration at half of the fitted maximal effect; on the % scale 0 is the no-effect control and ±100 the full control effect
# Target sequence (Q9NR56 whole entry, looked up): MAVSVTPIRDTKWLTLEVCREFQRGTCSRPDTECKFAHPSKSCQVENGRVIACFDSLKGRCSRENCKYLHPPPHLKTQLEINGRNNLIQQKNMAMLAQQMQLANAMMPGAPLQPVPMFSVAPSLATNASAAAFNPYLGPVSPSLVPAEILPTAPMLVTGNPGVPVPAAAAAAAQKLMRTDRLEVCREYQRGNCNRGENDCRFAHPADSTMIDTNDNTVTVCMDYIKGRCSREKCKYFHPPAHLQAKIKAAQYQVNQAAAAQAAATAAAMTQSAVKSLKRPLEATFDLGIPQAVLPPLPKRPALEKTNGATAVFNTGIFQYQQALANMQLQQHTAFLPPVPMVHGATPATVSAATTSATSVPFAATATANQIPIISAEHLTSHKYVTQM
#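 His-tagged MBNL1 binding to biotinylated (CUG)12 RNA was measured by TR-FRET using terbium anti-His antibody (0.055 ng/ul final) and streptavidin-XL665 (5 nM final). Compounds were titrated 92 nM to 58 uM; 60 min at room temperature.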
# MmCpn inh: inhibitors of Methanococcus maripaludis chaperonin TRiC (MmCpn); Potency, µM (top dose mostly 76.9 µM), inactives show top-dose activity, negative = inhibition, hits mostly inhibitors; 330,000 compounds, 0.031% hits; purified Mm-Cpn ATPase, ADP Transcreener TR-FRET; further: potency means the concentration at half of the fitted maximal effect; on the % scale 0 is the no-effect control and ±100 the full control effect; nearly all actives have a fitted effect of over 80% in size
#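 ATP (10 uM final) was added to archaeal chaperonin (25 nM final) after 10 min exposure to test compound at 37°C; after 30 min further incubation, ADP was detected by competitive TR-FRET.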
# pAkt inh: blocks phosphorylation of Akt | Neuro2A IGF-stimulated pAkt S473 HTRF, 20 min; active compounds read low | activity change, % for hits at 50 µM | 360,000 compounds, 0.32% hits; in the data active means activity change below about -80%; inconclusive means mostly about -51% to -80%; further: on the % scale 0 is the no-effect control and ±100 the full control effect
#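 Neuro2A cells (4,500/well, DMEM with 0.5% FBS) were treated with compound at a single 50 µM final concentration, stimulated with 6 nM IGF for 20 min at 37 °C, and lysed. Phospho-Akt Ser473 was read by HTRF as 665/615 ratio ×10^4.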
# CCT modulator: cytosolic chaperonin activity modulation. purified chaperonin ATPase assay, HTRF ADP detection, 30 min. 360,000 compounds, 0.3% hits. activity change, % (no concentration beside the values), hits read low; in the data active means activity change below about -30%; further: on the % scale 0 is the no-effect control and ±100 the full control effect
#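 First, chaperonin was dispensed at 40 nM or 20 nM final depending on batch activity. Next, compounds were pinned at 76 uM and ATP added at 10 uM. After 30 min at 37 °C, ADP detection reagents ran 30 min at ambient temperature.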
# uPA generation: cell surface uPA generation inhibition. cell surface uPA generation assay, qHTS. Potency, µM (highest dose often 38.3 µM), for the others: at the highest dose activity change, negative = inhibition, most hits filed as inhibitors. 330,000 compounds, 0.31% hits. AID 540303; active means well fitted inhibition curve with a large enough effect; inconclusive means small, poorly fitted or top-dose-only effect; inactive means no such curve, though single readings can be large or run the other way; tested in mouse RAW 264.7 cells; further: potency means the concentration at half of the fitted maximal effect; on the % scale 0 is the no-effect control and ±100 the full control effect; nearly all actives have a fitted effect of over 55% in size
# Epigenetic reg: derepresses silenced GFP reporter in murine cells; 280,000 compounds, 0.2% hits; murine LDR cells, GFP reporter derepression, 30 h; Potency, µM (top dose mostly 53.9 µM), for inactives: at the top dose GFP activation, most hits filed as activators; further: potency means the concentration at half of the fitted maximal effect; % of control where 0% means no effect; nearly all actives have a fitted effect of over 60% in size
#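 Derepression of a silenced CMV-GFP reporter in murine LDR cells is scored by enumerating GFP-positive cells with a laser-scanning microplate cytometer after 30 hours of treatment at 37 C.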
# Numbers without * were called inactive; i = inactive; ? = inconclusive; nt = no result shown; [ ] = remark or other dose. Unless noted, the call rests on the fitted dose curve; in most records, active means well fitted curve in the direction sought with a large enough effect; inconclusive means small, poorly fitted or top-dose-only effect, or another doubt; inactive means no such curve, though single readings can be large; an effect the other way counts as inactive or inconclusive.
SMILES,MBNL1-CUG inh,MmCpn inh,pAkt inh,CCT modulator,uPA generation,Epigenetic reg
COc1cc2c(cc1OC)C(C)N(C(=O)c1c(-c3ccccc3)noc1C)CC2 (stereo not given),-6%,1%,i,2,6.3µM*,0%
Cc1ccc(NC(=O)c2nc(S(C)(=O)=O)ncc2N(Cc2ccccc2)Cc2ccco2)c(C)c1,nt,nt,nt,nt,nt,-3%
Cc1ccc(NC(=O)CS(=O)(=O)c2c[nH]c3ccccc23)c(C)c1,-5%,-2%,i,2,3%,-1%
Cc1ccnc(NC(=O)c2cc3ccccc3o2)c1,nt,-8%,i,0,2µM*,nt
CN(C)c1ccc(/C=C/c2ccc3ccccc3n2)cc1,17%,-6%,i,-2,2µM*,?
O=C(COC(=O)c1cccc(O)c1)Nc1ccc(S(=O)(=O)N2CCOCC2)cc1,nt,0%,i,0,-3%,nt
Cc1cc(C)c(NC(=O)CN(C)CC(=O)N(C)CC(=O)Nc2c(Cl)cccc2Cl)c(C)c1,nt,0%,i,-57*,-6%,nt
COc1ccc2[nH]c(=O)c(CN(Cc3ccco3)C(c3nnnn3Cc3ccccc3)C(C)C)cc2c1 (stereo not given),1%,-2%,-105%*,-2,-11%,-4%
Cc1nc(SCC(=O)Nc2c(C)n(C)n(-c3ccccc3)c2=O)[nH]c(=O)c1C,nt,nt,i,1,7%,nt
COc1cc(-c2noc(-c3cc4cccc(C)c4oc3=O)n2)cc(OC)c1OC,nt,nt,nt,nt,nt,0%
COCCN1C(=O)c2ccc(C(=O)Nc3nccs3)cc2C1=O,?,0%,i,-4,-3%,0%
CN[C@H]1CCc2cc(OC)c(OC)c(OC)c2-c2ccc(N(C)CC(OC)OC)c(=O)cc21,?,-3%,i,-1,3.5µM*,nt
CCN1CCN(c2ccc(NC(=O)c3cc4ccccc4cc3OC)cc2C)CC1,nt,2%,i,-6,11µM*,nt
COC(=O)[C@H]1[C@H]2C[C@@H]3c4[nH]c5cc(OC)ccc5c4CCN3C[C@H]2C[C@@H](OC(=O)c2cc(OC)c(OC)c(OC)c2)[C@@H]1OC,?,-2%,i,0,-12%,22µM*
CCN(CC)CCCNC(=O)c1nn(-c2cccc(OC)c2)c(=O)c2ccccc12,1%,-1%,i,-76*,-1%,0%
O=c1[nH]c2cc(Cl)ccc2n(CCNc2ncc(C(F)(F)F)cc2Cl)c1=O,10%,0%,i,-67*,4%,-1%
COc1ccc(/C=C2\SC(=O)N(CCNC(=O)C3=COCCO3)C2=O)cc1,nt,1%,i,1,7.1µM*,nt
Cc1nnc(NC(=O)c2ccc(S(=O)(=O)N(C)Cc3ccccc3)cc2)o1,-4%,-2%,i,-1,0%,0%
Cn1cc(C(=O)C(=O)NCCc2ccccc2)c2ccccc21,?,3%,i,-51*,3%,nt
CC(C(=O)NC1CCCc2ccccc21)N1C(=O)C2CCCCC2C1=O (stereo not given),nt,0%,i,1,-6%,nt
COc1cccc(-n2c(SCC(=O)Nc3cc(C)on3)nc3ccccc3c2=O)c1,0%,1%,i,0,nt,1%
COc1ccc(CNC(=O)CN2C(=O)COc3ccc(S(=O)(=O)N4CCCCC4)cc32)cc1,-2%,4%,i,-1,5%,3%
COc1ccc(C(=O)Sc2ccc(Cl)cc2)cc1OC,-4%,-2%,-127%*,-4,-18%,-1%
Cc1[nH]ccc(=O)c1OCc1c(Cl)cccc1Cl,1%,1%,-114%*,3,2%,0%
COc1ccc(NC(=O)C[C@H]2C(=O)N(C3CCCCC3)C[C@@H]2c2ccccc2)cc1,nt,nt,i,1,nt,nt
SMILES,MBNL1-CUG inh,MmCpn inh,pAkt inh,CCT modulator,uPA generation,Epigenetic reg
CCCC12CN3CC(C)(CN(C1)C31CCCCC1)C2=O,-13%,0%,i,-48*,6%,-5%
CC(C)c1cccc(C(C)C)c1NC(=O)Cn1c(=O)cnc2ccccc21,16%,0%,i,-4,-7%,0%
COc1cc(C(C)=O)ccc1OCC(=O)Nc1ccc(Cl)c(S(=O)(=O)N2CCOCC2)c1,nt,-9%,i,-98*,0%,nt
COc1ccc(CNC(=O)C(C#N)c2nc3ccccc3nc2N2CCCC2)cc1 (stereo not given),4%,-1%,-84%*,-2,-3%,?
COc1ccc(-c2ccc3c(c2)S(=O)(=O)c2cccc(C(=O)N4CCN(c5ccccn5)CC4)c2C3=O)cc1OC,nt,nt,i,-32*,nt,nt
CCCn1c(Oc2ccccc2)nc2c1c(=O)n(C)c(=O)n2C,1%,2%,i,-3,5%,nt
COC(=O)C1C(=O)c2c([nH]c(C(=O)OCC3CCCO3)c2C)CC1C (stereo not given),7%,0%,i,-1,13µM*,0%
COc1ccc(CN(C)C(=O)c2ccc3c(=O)n4c(nc3c2)CCC4)c(OC)c1,nt,-2%,i,2,4%,nt
CN(C)c1cccc(C(=O)OCCCC(=O)c2ccc(F)cc2)c1,nt,-1%,i,-38*,3%,nt
CC(=O)N1CCN(C(=O)c2ccc(-n3c(C)ccc3C)cc2)CC1,-4%,1%,i,0,-6%,-1%
O=C(Nc1cc(F)cc(F)c1)c1ccc(NCCc2ccccc2)c([N+](=O)[O-])c1,nt,1%,i,-1,-2%,-1%
Nc1nc(Br)c2c(F)cccc2c1-c1ccc(F)cc1,16%,-5%,i,-1,8%,-2%
CCCOc1ccc(CC(=O)NCC2(c3ccccc3)CCOCC2)cc1OC,3%,-3%,-117%*,0,4%,-1%
COc1cc(/C=C/C(=O)/C=C(O)/C=C/c2ccc(O)c(OC)c2)ccc1O,nt,1%,i,0,?,32µM*
COc1ccccc1C(=O)COC(=O)Cn1[nH]c(=O)c2ccccc2c1=O,nt,1%,i,-31*,-1%,nt
COCCn1nnnc1C(C(C)C)N(Cc1ccccc1)Cc1cc2cc(OC)ccc2[nH]c1=O (stereo not given),7%,0%,i,-4,-4%,3%
CN(Cc1cccc(Cl)c1)C(=O)C1CCC(=O)N(C2CC2)C1 (stereo not given),3%,-1%,nt,-76*,?,nt
C=CC[C@@H]1C=C[C@@H](O/N=C(/C)CCC(=O)OC[C@@H]2O[C@H](c3ccccc3)C=C[C@@H]2Oc2ccc(OC)cc2)[C@@H](CO)O1,nt,nt,nt,nt,nt,0%[10.1 µM]
COc1ccc2[nH]c(-c3ccccc3)cc(=O)c2c1,nt,nt,nt,nt,nt,6%[96.6 µM]
Fc1ccccc1/C=C/c1ccc2ccccc2n1,nt,-1%,i,-1,11µM*,0%
COc1ccccc1-c1nc2c3ccccc3nc(=S)n2[nH]1,13%,0%,i,-1,-1%,nt
COc1ccc2c(c1)C(c1cccs1)=NNC(c1ccncc1)=N2,?,-1%,i,-1,-26%,5%
CC(=O)Nc1ccc(NC(=O)CCc2c(C)nc3c(c(C)nn3-c3ccccc3)c2C)cc1,nt,nt,nt,nt,nt,-2%
Cn1nnnc1-c1cc(Br)ccc1NC(=O)c1ccccc1,?,-5%,-104%*,2,-6%,-1%
Cc1cccc(OCCCn2c(CCNC(=O)C3CCCCC3)nc3ccccc32)c1,nt,nt,nt,nt,nt,2%

# High-throughput results as filed in PubChem.
